Measurements reported in publication PMC5540273 (PLoS ONE, 2017).
Read-outs that look alike come from different tables or passages of the source.

Legend:
FYN = settings: concentration: 1 μM, replicates: in singlicate; n = 1
GAK = settings: concentration: 1 μM, replicates: in singlicate; n = 1
GCN2(Kin.Dom.2,S808G) = test system: T1, GCN2(Kin.Dom.2,S808G); settings: concentration: 1 μM, replicates: in singlicate; n = 1
T1 construct: gene EIF2AK4

GRK1 = settings: concentration: 1 μM, replicates: in singlicate; n = 1
GRK2 = test system: T2, GRK2; settings: concentration: 1 μM, replicates: in singlicate; n = 1
T2 construct: gene ADRBK1

GRK3 = test system: T3, GRK3; settings: concentration: 1 μM, replicates: in singlicate; n = 1
T3 construct: gene ADRBK2

GRK4 = settings: concentration: 1 μM, replicates: in singlicate; n = 1
GRK7 = settings: concentration: 1 μM, replicates: in singlicate; n = 1
GSK3A = settings: concentration: 1 μM, replicates: in singlicate; n = 1
GSK3B = settings: n = 1
HASPIN = test system: T4, HASPIN; settings: concentration: 1 μM, replicates: in singlicate; n = 1
T4 construct: gene GSG2

HCK = settings: concentration: 1 μM, replicates: in singlicate; n = 1
HIPK1 = settings: concentration: 1 μM, replicates: in singlicate; n = 1
HIPK2 = settings: concentration: 1 μM, replicates: in singlicate; n = 1
HIPK3 = settings: concentration: 1 μM, replicates: in singlicate; n = 1
HIPK4 = settings: concentration: 1 μM, replicates: in singlicate; n = 1
HPK1 = settings: concentration: 1 μM, replicates: in singlicate; n = 1
HUNK = settings: concentration: 1 μM, replicates: in singlicate; n = 1
ICK = settings: concentration: 1 μM, replicates: in singlicate; n = 1
IGF1R = settings: concentration: 1 μM, replicates: in singlicate; n = 1
[1] = concentration: 1 μM, replicates: in singlicate
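Further: KINOMEscan kinase panel screen.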

SMILES: Nc1ncnc2scc(-c3ccc(NC(=O)Cc4cc(F)ccc4F)cc3)c12.O=C(O)C(F)(F)F [SB-731254-M]
- %Inh (FYN): 0%
- %Inh (GAK): 26%
- %Inh (GCN2(Kin.Dom.2,S808G)): 19%
- %Inh (GRK1): 24%
- %Inh (GRK2): 0%
- %Inh (GRK3): 0%
- %Inh (GRK4): 15%
- %Inh (GRK7): 29%
- %Inh (GSK3A): 3%
- %Inh (GSK3B; [1]): 24%
- %Inh (HASPIN): 0%
- %Inh (HCK): 66%
- %Inh (HIPK1): 18%
- %Inh (HIPK2): 23%
- %Inh (HIPK3): 26%
- %Inh (HIPK4): 2%
- %Inh (HPK1): 44%
- %Inh (HUNK): 0%
- %Inh (ICK): 12%
- %Inh (IGF1R): 0%

SMILES: Cc1ccc(Nc2ccnc(Nc3ccc(C)c(F)c3)n2)cc1O.Cl [GW582868]
- %Inh (FYN): 79%
- %Inh (GAK): 53%
- %Inh (GCN2(Kin.Dom.2,S808G)): 36%
- %Inh (GRK1): 100%
- %Inh (GRK2): 0%
- %Inh (GRK3): 70%
- %Inh (GRK4): 0%
- %Inh (GRK7): 0%
- %Inh (GSK3A): 14%
- %Inh (GSK3B; [1]): 7%
- %Inh (HASPIN): 10%
- %Inh (HCK): 29%
- %Inh (HIPK1): 0%
- %Inh (HIPK2): 0%
- %Inh (HIPK3): 0%
- %Inh (HIPK4): 4%
- %Inh (HPK1): 30%
- %Inh (HUNK): 0%
- %Inh (ICK): 2%
- %Inh (IGF1R): 0%

SMILES: COc1ccc(C)c(Nc2ccnc(Nc3ccc(-c4cnc[nH]4)cc3)n2)c1.Cl [GW784041]
- %Inh (FYN): 56%
- %Inh (GAK): 52%
- %Inh (GCN2(Kin.Dom.2,S808G)): 100%
- %Inh (GRK1): 0%
- %Inh (GRK2): 0%
- %Inh (GRK3): 0%
- %Inh (GRK4): 27%
- %Inh (GRK7): 15%
- %Inh (GSK3A): 32%
- %Inh (GSK3B; [1]): 0%
- %Inh (HASPIN): 0%
- %Inh (HCK): 63%
- %Inh (HIPK1): 48%
- %Inh (HIPK2): 0%
- %Inh (HIPK3): 0%
- %Inh (HIPK4): 30%
- %Inh (HPK1): 0%
- %Inh (HUNK): 0%
- %Inh (ICK): 0%
- %Inh (IGF1R): 12%

SMILES: Cc1ccc(O)cc1Nc1ccnc2ccc(C(C)(C)C)cc12 [GW856805]
- %Inh (FYN): 96.5%
- %Inh (GAK): 61%
- %Inh (GCN2(Kin.Dom.2,S808G)): 5%
- %Inh (GRK1): 28%
- %Inh (GRK2): 0%
- %Inh (GRK3): 28%
- %Inh (GRK4): 17%
- %Inh (GRK7): 37%
- %Inh (GSK3A): 0%
- %Inh (GSK3B; [1]): 28%
- %Inh (HASPIN): 44%
- %Inh (HCK): 93.8%
- %Inh (HIPK1): 20%
- %Inh (HIPK2): 0%
- %Inh (HIPK3): 28%
- %Inh (HIPK4): 0%
- %Inh (HPK1): 0%
- %Inh (HUNK): 0%
- %Inh (ICK): 37%
- %Inh (IGF1R): 0%

SMILES: Nc1ncc(-c2ccc3nccc(-c4ccncc4)c3c2)cc1S(=O)(=O)N1CCCCC1 [GSK1693850]
- %Inh (FYN): 0%
- %Inh (GAK): 11%
- %Inh (GCN2(Kin.Dom.2,S808G)): 4%
- %Inh (GRK1): 21%
- %Inh (GRK2): 0%
- %Inh (GRK3): 0%
- %Inh (GRK4): 8%
- %Inh (GRK7): 11%
- %Inh (GSK3A): 22%
- %Inh (GSK3B; [1]): 13%
- %Inh (HASPIN): 80%
- %Inh (HCK): 0%
- %Inh (HIPK1): 42%
- %Inh (HIPK2): 0%
- %Inh (HIPK3): 20%
- %Inh (HIPK4): 57%
- %Inh (HPK1): 50%
- %Inh (HUNK): 82%
- %Inh (ICK): 16%
- %Inh (IGF1R): 10%

SMILES: CN(c1ccc(F)c(NC(=O)c2cccc(OC(C)(C)C#N)c2Cl)c1)c1ccc2nc(NC(=O)C3CC3)sc2n1
- %Inh (FYN): 79%
- %Inh (GAK): 0%
- %Inh (GCN2(Kin.Dom.2,S808G)): 0%
- %Inh (GRK1): 0%
- %Inh (GRK2): 0%
- %Inh (GRK3): 6%
- %Inh (GRK4): 4%
- %Inh (GRK7): 21%
- %Inh (GSK3A): 4%
- %Inh (GSK3B; [1]): 0%
- %Inh (HASPIN): 27%
- %Inh (HCK): 90%
- %Inh (HIPK1): 0%
- %Inh (HIPK2): 0%
- %Inh (HIPK3): 0%
- %Inh (HIPK4): 0%
- %Inh (HPK1): 0%
- %Inh (HUNK): 1%
- %Inh (ICK): 0%
- %Inh (IGF1R): 0%

SMILES: COC(=O)Nc1nc2ccc(Oc3ccc(CC(=O)Nc4cc(C(F)(F)F)ccc4F)cc3)cc2[nH]1 [GW680903]
- %Inh (FYN): 37%
- %Inh (GAK): 0%
- %Inh (GCN2(Kin.Dom.2,S808G)): 2%
- %Inh (GRK1): 0%
- %Inh (GRK2): 0%
- %Inh (GRK3): 66%
- %Inh (GRK4): 0%
- %Inh (GRK7): 0%
- %Inh (GSK3A): 5%
- %Inh (GSK3B; [1]): 0%
- %Inh (HASPIN): 0%
- %Inh (HCK): 0%
- %Inh (HIPK1): 0%
- %Inh (HIPK2): 0%
- %Inh (HIPK3): 0%
- %Inh (HIPK4): 0%
- %Inh (HPK1): 60%
- %Inh (HUNK): 15%
- %Inh (ICK): 0%
- %Inh (IGF1R): 0%

SMILES: Cc1ccccc1CC(=O)N1CCc2cc(-c3cn(C)c4ncnc(N)c34)ccc21 [GSK2603346]
- %Inh (FYN): 32%
- %Inh (GAK): 32%
- %Inh (GCN2(Kin.Dom.2,S808G)): 65%
- %Inh (GRK1): 9%
- %Inh (GRK2): 3%
- %Inh (GRK3): 0%
- %Inh (GRK4): 0%
- %Inh (GRK7): 0%
- %Inh (GSK3A): 1%
- %Inh (GSK3B; [1]): 2%
- %Inh (HASPIN): 0%
- %Inh (HCK): 13%
- %Inh (HIPK1): 0%
- %Inh (HIPK2): 0%
- %Inh (HIPK3): 1%
- %Inh (HIPK4): 0%
- %Inh (HPK1): 74%
- %Inh (HUNK): 0%
- %Inh (ICK): 0%
- %Inh (IGF1R): 0%

SMILES: O=C(Nc1n[nH]c2cc(-c3cccs3)ccc12)C1CC1 [SB-731284]
- %Inh (FYN): 0%
- %Inh (GAK): 0%
- %Inh (GCN2(Kin.Dom.2,S808G)): 0%
- %Inh (GRK1): 56%
- %Inh (GRK2): 0%
- %Inh (GRK3): 0%
- %Inh (GRK4): 47%
- %Inh (GRK7): 0%
- %Inh (GSK3A): 52%
- %Inh (GSK3B; 1 µM): 57%
- %Inh (HASPIN): 0%
- %Inh (HCK): 0%
- %Inh (HIPK1): 37%
- %Inh (HIPK2): 4%
- %Inh (HIPK3): 63%
- %Inh (HIPK4): 6%
- %Inh (HPK1): 0%
- %Inh (HUNK): 0%
- %Inh (ICK): 78%
- %Inh (IGF1R): 0%
